# Measured values: PubChem BioAssay AID1159580 (chemical genetic matrix, 2015)
# Where “and” joins values, the source holds several entries; their conditions need not be identical. Equal values may be shown once. Screen size: about 5,500 compounds; about 2,000 (36%) were called active. Another 18% or so got no clear call; they are omitted. The list shows a part of the results. Values without a mark were called inactive. Cut-off read from the data, not from the text of the source: active = normalized growth mostly below about 0.91 (no sharp cut-off); inconclusive = no clear call, values can overlap the other calls; inactive = mostly above about 0.92.
# Experiment: chemical genetic growth profiling, strain panel (AID 1159580);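 note: tested at 20 µM; growth read once vehicle control cultures reached saturation at 30 °C; 1 = growth at the plate median or of vehicle wells; lower values mean less growth of the strain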
# Settings: S. cerevisiae deletion strains, growth OD
smiles,measurement,setting,value
c1ccc2c(c1)CN1CCCC1=N2,normalized growth,"locus YAL021C, strain ccr4, active compounds read low",0.998
same,normalized growth,"locus YAL026C, strain drs2, active compounds read low",1
same,normalized growth,"locus YAL030W, strain snc1, active compounds read low",1
same,normalized growth,"locus YBL061C, strain skt5, active compounds read low",0.999
same,normalized growth,"locus YBR009C, strain hhf1, active compounds read low",0.987
same,normalized growth,"locus YBR021W, strain FUR4, active compounds read low",1.19 [resistant] (active)
same,normalized growth,"locus YBR023C, strain chs3, active compounds read low",1
same,normalized growth,"locus YBR171W, strain sec66, active compounds read low",1
same,normalized growth,"locus YBR229C, strain ROT2, active compounds read low",1.01
same,normalized growth,"locus YBR231C, strain swc5, active compounds read low",0.997
same,normalized growth,"locus YBR279W, strain paf1, active compounds read low",0.996
same,normalized growth,"locus YCL011C, strain gbp2, active compounds read low",1.01
same,normalized growth,"locus YCL016C, strain dcc1, active compounds read low",0.997
same,normalized growth,"locus YCL029C, strain bik1, active compounds read low",0.972
same,normalized growth,"locus YCL061C, strain MRC1, active compounds read low",1.01
same,normalized growth,"locus YCL069W, strain vba3, active compounds read low",1
same,normalized growth,"locus YCR088W, strain abp1, active compounds read low",0.998
same,normalized growth,"locus YDL005C, strain med2, active compounds read low",0.993
same,normalized growth,"locus YDL035C, strain GPR1, active compounds read low",1.03
same,normalized growth,"locus YDL040C, strain nat1, active compounds read low",1
same,normalized growth,"locus YDL074C, strain BRE1, active compounds read low",1.01
same,normalized growth,"locus YDL101C, strain DUN1, active compounds read low",0.99
same,normalized growth,"locus YDL134C, strain PPH21, active compounds read low",1.01
same,normalized growth,"locus YDL185W, strain tfp1, active compounds read low",0.971
same,normalized growth,"locus YDL192W, strain arf1, active compounds read low",0.985
same,normalized growth,"locus YDR001C, strain nth1, active compounds read low",0.992
same,normalized growth,"locus YDR069C, strain doa4, active compounds read low",1
same,normalized growth,"locus YDR101C, strain arx1, active compounds read low",0.978
same,normalized growth,"locus YDR137W, strain rgp1, active compounds read low",1.01
same,normalized growth,"locus YDR150W, strain NUM1, active compounds read low",0.998
same,normalized growth,"locus YDR159W, strain sac3, active compounds read low",0.991
same,normalized growth,"locus YDR162C, strain NBP2, active compounds read low",1.02
same,normalized growth,"locus YDR195W, strain ref2",0.968
same,normalized growth,"locus YDR297W, strain sur2, active compounds read low",1
same,normalized growth,"locus YDR318W, strain mcm21, active compounds read low",0.988
same,normalized growth,"locus YDR334W, strain swr1, active compounds read low",0.999
same,normalized growth,"locus YDR335W, strain msn5, active compounds read low",1.01
same,normalized growth,"locus YDR388W, active compounds read low",0.989
same,normalized growth,"locus YDR392W, strain spt3, active compounds read low",0.919
same,normalized growth,"locus YDR502C, strain sam2, active compounds read low",0.988
same,normalized growth,"locus YEL003W, strain gim4, active compounds read low",0.999
same,normalized growth,"locus YEL037C, strain rad23, active compounds read low",0.999
same,normalized growth,"locus YEL061C, strain CIN8 (second series), active compounds read low",0.996
same,normalized growth,"locus YEL061C, strain CIN8, active compounds read low",1
same,normalized growth,"locus YER015W, strain faa2, active compounds read low",0.998
same,normalized growth,"locus YER016W, strain bim1, active compounds read low",1
same,normalized growth,"locus YER110C, active compounds read low",0.967
same,normalized growth,"locus YER111C, strain swi4, active compounds read low",1
same,normalized growth,"locus YER155C, strain BEM2 (second series), active compounds read low",1
same,normalized growth,"locus YER155C, strain BEM2, active compounds read low",0.993
same,normalized growth,"locus YER167W, strain BCK2, active compounds read low",1
same,normalized growth,"locus YFR010W, strain ubp6, active compounds read low",1
same,normalized growth,"locus YGL078C, strain dbp3, active compounds read low",0.993
same,normalized growth,"locus YGL086W, strain mad1, active compounds read low",0.967
same,normalized growth,"locus YGL167C, strain pmr1, active compounds read low",0.995
same,normalized growth,"locus YGL173C, strain kem1, active compounds read low",0.997
same,normalized growth,"locus YGL227W, strain vid30, active compounds read low",0.993
same,normalized growth,"locus YGL240W, strain doc1, active compounds read low",1.01
same,normalized growth,"locus YGL248W, strain PDE1, active compounds read low",1
same,normalized growth,"locus YGL253W, strain hxk2, active compounds read low",1
same,normalized growth,"locus YGR078C, strain PAC10, active compounds read low",1.01
same,normalized growth,"locus YGR135W, strain pre9, active compounds read low",0.998
same,normalized growth,"locus YGR229C, strain SMI1, active compounds read low",1.03
same,normalized growth,"locus YGR252W, strain gcn5, active compounds read low",1.1
same,normalized growth,"locus YHR013C, strain ard1, active compounds read low",0.983
same,normalized growth,"locus YHR027C, strain rpn1, active compounds read low",1.01
same,normalized growth,"locus YHR030C, strain SLT2, active compounds read low",1.01 and 0.994
same,normalized growth,"locus YHR079C, strain IRE1 (second series), active compounds read low",0.97
same,normalized growth,"locus YHR079C, strain IRE1, active compounds read low",1.02
same,normalized growth,"locus YHR094C, strain hxt1, active compounds read low",0.991
same,normalized growth,"locus YHR129C, strain ARP1, active compounds read low",0.995
same,normalized growth,"locus YHR142W, strain chs7, active compounds read low",1.01
same,normalized growth,"locus YHR200W, strain rpn10, active compounds read low",0.979
same,normalized growth,"locus YIL066C, strain RNR3, active compounds read low",1.01
same,normalized growth,"locus YIL073C, strain SPO22, active compounds read low",0.906
same,normalized growth,"locus YIL125W, strain kgd1, active compounds read low",0.989
same,normalized growth,"locus YIR030C, strain dcg1, active compounds read low",0.985
same,normalized growth,"locus YJL092W, strain hpr5, active compounds read low",0.995
same,normalized growth,"locus YJL095W, strain BCK1 (second series), active compounds read low",1
same,normalized growth,"locus YJL095W, strain BCK1, active compounds read low",1 and 0.988
same,normalized growth,"locus YJL115W, strain asf1, active compounds read low",1
same,normalized growth,"locus YJL129C, strain trk1, active compounds read low",1.01
same,normalized growth,"locus YJL134W, strain LCB3, active compounds read low",1.01
same,normalized growth,"locus YJL154C, strain vps35, active compounds read low",0.996
same,normalized growth,"locus YJL164C, strain tpk1, active compounds read low",1.01
same,normalized growth,"locus YJL166W, strain qcr8, active compounds read low",1
same,normalized growth,"locus YJL168C, strain set2, active compounds read low",0.98
same,normalized growth,"locus YJL187C, strain SWE1 (second series), active compounds read low",0.99
same,normalized growth,"locus YJL187C, strain SWE1, active compounds read low",1
same,normalized growth,"locus YJR043C, strain POL32, active compounds read low",1.06
same,normalized growth,"locus YJR066W, strain TOR1, active compounds read low",0.989
same,normalized growth,"locus YKL009W, strain mrt4, active compounds read low",0.955
same,normalized growth,"locus YKL068W, active compounds read low",0.984
same,normalized growth,"locus YKL085W, strain MDH1 (second series), active compounds read low",0.981
same,normalized growth,"locus YKL085W, strain MDH1, active compounds read low",0.981
same,normalized growth,"locus YKL160W, strain elf1, active compounds read low",1
same,normalized growth,"locus YKL190W, strain CNB1, active compounds read low",1.01
same,normalized growth,"locus YKR001C, strain vps1, active compounds read low",0.98
same,normalized growth,"locus YKR026C, strain gcn3, active compounds read low",0.992
same,normalized growth,"locus YKR091W, strain srl3, active compounds read low",0.994
same,normalized growth,"locus YLL001W, strain dnm1, active compounds read low",0.988
same,normalized growth,"locus YLL026W, active compounds read low",0.996
same,normalized growth,"locus YLL041C, strain sdh2, active compounds read low",0.996
same,normalized growth,"locus YLR027C, strain aat2, active compounds read low",1.01
same,normalized growth,"locus YLR039C, strain RIC1, active compounds read low",1.01
same,normalized growth,"locus YLR058C, strain SHM2, active compounds read low",1
same,normalized growth,"locus YLR102C, strain apc9, active compounds read low",0.981
same,normalized growth,"locus YLR113W, strain HOG1, active compounds read low",0.973
same,normalized growth,"locus YLR221C, strain rsa3, active compounds read low",0.999
same,normalized growth,"locus YLR258W, strain gsy2, active compounds read low",1
same,normalized growth,"locus YLR262C, strain YPT6 (second series), active compounds read low",1.02
same,normalized growth,"locus YLR262C, strain YPT6, active compounds read low",1.04
same,normalized growth,"locus YLR268W, strain sec22, active compounds read low",0.951
same,normalized growth,"locus YLR320W, strain mms22, active compounds read low",1.01
same,normalized growth,"locus YLR330W, strain CHS5, active compounds read low",0.996
same,normalized growth,"locus YLR342W, strain FKS1 (second series), active compounds read low",1.08
same,normalized growth,"locus YLR342W, strain FKS1, active compounds read low",1.01
same,normalized growth,"locus YLR357W, strain rsc2, active compounds read low",0.991
same,normalized growth,"locus YLR370C, strain arc18, active compounds read low",1.01
same,normalized growth,"locus YLR371W, strain rom2, active compounds read low",0.965
same,normalized growth,"locus YLR384C, strain iki3, active compounds read low",0.988
same,normalized growth,"locus YLR418C, strain cdc73, active compounds read low",1
same,normalized growth,"locus YML016C, strain PPZ1, active compounds read low",1
same,normalized growth,"locus YML032C, strain rad52, active compounds read low",1.01
same,normalized growth,"locus YML120C, strain ndi1, active compounds read low",1.01
same,normalized growth,"locus YML124C, strain tub3, active compounds read low",1
same,normalized growth,"locus YMR058W, strain fet3, active compounds read low",1
same,normalized growth,"locus YMR078C, strain ctf18, active compounds read low",0.959
same,normalized growth,"locus YMR125W, strain sto1, active compounds read low",1.01
same,normalized growth,"locus YMR129W, active compounds read low",0.976
same,normalized growth,"locus YMR205C, strain PFK2, active compounds read low",0.99
same,normalized growth,"locus YMR223W, strain ubp8, active compounds read low",0.992
same,normalized growth,"locus YMR231W, strain pep5, active compounds read low",0.996
same,normalized growth,"locus YMR263W, strain SAP30, active compounds read low",0.991
same,normalized growth,"locus YMR307W, strain GAS1, active compounds read low",1.21
same,normalized growth,"locus YNL067W, strain RPL9B, active compounds read low",0.979
same,normalized growth,"locus YNL071W, strain lat1, active compounds read low",1.01
same,normalized growth,"locus YNL153C, strain GIM3, active compounds read low",1
same,normalized growth,"locus YNL183C, strain NPR1, active compounds read low",0.967
same,normalized growth,"locus YNL209W, strain ssb2, active compounds read low",1
same,normalized growth,"locus YNL233W, strain BNI4, active compounds read low",1
same,normalized growth,"locus YNL248C, strain rpa49, active compounds read low",1.01
same,normalized growth,"locus YNL250W, strain rad50, active compounds read low",0.937
same,normalized growth,"locus YNL271C, strain bni1, active compounds read low",0.989
same,normalized growth,"locus YNL298W, strain CLA4, active compounds read low",0.996
same,normalized growth,"locus YNL307C, strain MCK1, active compounds read low",0.972
same,normalized growth,"locus YNL322C, strain KRE1 (second series), active compounds read low",1
same,normalized growth,"locus YNR049C, strain mso1, active compounds read low",1
same,normalized growth,"locus YNR052C, strain pop2, active compounds read low",0.992
same,normalized growth,"locus YOL006C, strain TOP1, active compounds read low",0.918
same,normalized growth,"locus YOL012C, strain htz1",0.782
same,normalized growth,"locus YOL147C, strain pex11, active compounds read low",0.995
same,normalized growth,"locus YOR001W, strain rrp6, active compounds read low",1
same,normalized growth,"locus YOR061W, strain CKA2, active compounds read low",0.998
same,normalized growth,"locus YOR069W, strain VPS5, active compounds read low",0.998
same,normalized growth,"locus YOR070C, strain gyp1, active compounds read low",0.993
same,normalized growth,"locus YOR080W, strain dia2, active compounds read low",0.992
same,normalized growth,"locus YOR083W, strain WHI5, active compounds read low",1
same,normalized growth,"locus YOR106W, strain vam3, active compounds read low",1.02
same,normalized growth,"locus YOR136W, strain idh2, active compounds read low",0.976
same,normalized growth,"locus YOR144C, strain elg1, active compounds read low",1.01
same,normalized growth,"locus YOR184W, strain ser1, active compounds read low",0.992
same,normalized growth,"locus YOR231W, strain MKK1, active compounds read low",1.02
same,normalized growth,"locus YOR265W, strain rbl2, active compounds read low",1.01
same,normalized growth,"locus YOR270C, strain vph1, active compounds read low",1.02
same,normalized growth,"locus YOR290C, strain snf2, active compounds read low",0.955
same,normalized growth,"locus YOR316C, strain cot1, active compounds read low",0.98
same,normalized growth,"locus YPL051W, strain arl3, active compounds read low",1.01
same,normalized growth,"locus YPL055C, strain LGE1, active compounds read low",1
same,normalized growth,"locus YPL078C, strain atp4, active compounds read low",1.01
same,normalized growth,"locus YPL106C, strain sse1, active compounds read low",1.02
same,normalized growth,"locus YPL240C, strain hsp82, active compounds read low",0.992
same,normalized growth,"locus YPL256C, strain CLN2, active compounds read low",1
same,normalized growth,"locus YPR119W, strain clb2, active compounds read low",0.966
same,normalized growth,"locus YPR141C, strain kar3, active compounds read low",0.969
same,normalized growth,"locus YPR163C, strain tif3, active compounds read low",0.997
same,normalized growth,"locus YPR167C, strain met16, active compounds read low",0.976
same,normalized growth,"strain wtn01, active compounds read low",0.957
